Bioassay records (PubChem BioAssay)
SUMO1-SIM PPI: modulators of SUMO1 protein-protein interactions, primary screen, biochemical, uHTS; 360,000 compounds, 0.33% hits; Small ubiquitin-related modifier 1 (Homo sapiens), P63165; inhibition, % at 20 µM; SUMO1 binding to a labelled peptide, TR-FRET, 1 h; AID 602429, 2012; in the data active = inhibition above about 37%
Neddylation inh: inhibitors of cullin neddylation, primary screen, biochemical, TR-FRET, uHTS, NAE and Ubc12. AID 651699, 2012. inhibition, % at 25 µM. 360,000 compounds, 0.58% hits. NEDD8-conjugating enzyme Ubc12 (Homo sapiens) + NEDD8-activating enzyme E1 regulatory …; in the data active = inhibition above about 36%
Target sequence (P61081 whole entry, looked up): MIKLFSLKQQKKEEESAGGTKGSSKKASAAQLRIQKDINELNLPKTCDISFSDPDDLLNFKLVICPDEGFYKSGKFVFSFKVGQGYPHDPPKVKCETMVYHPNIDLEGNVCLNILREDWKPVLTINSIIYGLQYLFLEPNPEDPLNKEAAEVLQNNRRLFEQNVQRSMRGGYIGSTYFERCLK
Target sequence (Q13564 whole entry, looked up): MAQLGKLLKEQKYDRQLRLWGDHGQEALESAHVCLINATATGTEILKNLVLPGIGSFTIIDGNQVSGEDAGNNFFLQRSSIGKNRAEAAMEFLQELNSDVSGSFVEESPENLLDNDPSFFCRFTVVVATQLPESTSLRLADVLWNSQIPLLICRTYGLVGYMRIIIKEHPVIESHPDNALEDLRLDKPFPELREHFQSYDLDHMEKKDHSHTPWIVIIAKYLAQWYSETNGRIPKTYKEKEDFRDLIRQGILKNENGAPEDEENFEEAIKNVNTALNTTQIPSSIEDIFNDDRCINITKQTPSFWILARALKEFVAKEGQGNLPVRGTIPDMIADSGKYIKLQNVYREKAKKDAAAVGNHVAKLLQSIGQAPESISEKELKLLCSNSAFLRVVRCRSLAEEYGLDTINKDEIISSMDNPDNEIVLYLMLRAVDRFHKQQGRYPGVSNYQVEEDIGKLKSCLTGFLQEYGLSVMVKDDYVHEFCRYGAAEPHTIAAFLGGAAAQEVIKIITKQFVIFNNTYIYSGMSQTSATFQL
ATG4B inhibitor: ATG4B protease inhibitors, primary screen, biochemical, fluorescence, uHTS; inhibition, % at 8.33 µM; ATG4B cleavage of LC3-PLA2, NBD-HPC fluorescence, 1 h; Cysteine protease ATG4B (Homo sapiens), Q9Y4P1; 340,000 compounds, 0.51% hits; in the data active = inhibition above about 40%
Rin1-Abl PPI inh: inhibitors of Rin1-Abl protein binding, primary screen, biochemical, TR-FRET; AID 588664, 2011; 360,000 compounds, 0.4% hits; Tyrosine-protein kinase ABL1 (Homo sapiens) + Ras and Rab interactor 1 (Homo sapiens), …; inhibition, % at 7.35 µM; in the data active = inhibition above about 5%, passing the limit was not always enough
The depositor's hits bear a star; i = inactive; . = no result given. Hits are enriched below; roughly 1.7% of the tested compounds scored in any of these assays.

SMILES	SUMO1-SIM PPI	Neddylation inh	ATG4B inhibitor	Rin1-Abl PPI inh
CC(=O)Nc1cccc(Nc2cc(C)nn2C)c1	2	-3	.	4
O=c1ccc2cc3c([nH]c4ccc(Br)cc43)oc-2c1O	22	-34	.	37*
COc1ccccc1CNC(=O)/C=C/c1ccc(Br)o1	72*	4	12	-3
C=CCN(CC=C)S(=O)(=O)c1ccc(NC(=S)NC(=O)/C=C/c2ccccc2)cc1	63*	5	1	-3
Fc1ccc(CNC(=S)NC2CCCCCC2)cc1	1	-7	44*	-1
O=Nc1c(-c2c(O)[nH]c3cc(Br)ccc23)[nH]c2ccccc12	44*	-30	27	0
COc1ccccc1Nc1ncc(C(=O)N2CCN(Cc3ccc(OC)c(OC)c3OC)CC2)c2ccccc12	5	44*	-17	-6
CCN(CC)C(=O)c1ccc2c(=O)n(Cc3ccc4c(c3)OCO4)c(=S)[nH]c2c1	-7	7	-5	0
Oc1c(C(Nc2cccc(C(F)(F)F)c2)c2cccnc2)ccc2cccnc12 (centres undefined)	-8	40*	17	4
c1coc(-c2ccc3nncn3c2)c1	87*	10	.	3
CCc1ccc(CNC(=O)C2CCCN(c3nnc(C)c4c(C)n(-c5ccccc5)nc34)C2)cc1 (centres undefined)	4	.	-4	0
COc1ccc(CCNC(=O)c2cc(-c3ccc(C)c(C)c3O)n[nH]2)cc1OC	37*	0	-29	-1
Nc1ccn(Cc2ccc(F)cc2)n1	76*	-3	-1	2
Cc1cccc(C)c1NC(=O)NN1C(C)CCCC1C (centres undefined)	2	5	-1	-2
Cc1nc(NCc2ccco2)c2c(C)c(C)sc2n1	2	-8	13	4
CCOC(=O)c1cc(-c2ccc(N3CCOCC3)cc2)nn1-c1ccccc1C(=O)O	106*	5	31	-1
CCC(C(=O)OCC(=O)Nc1ccc2[nH]c(=O)[nH]c2c1)c1ccccc1 (centres undefined)	43*	23	-7	-1
CCOc1cc(C=NN=C2c3ccccc3-c3ccccc32)ccc1O	-13	-20	-8	3
COCCC1CCCCN1Cc1cn(-c2ccccc2)nc1-c1ccc2c(c1)OCO2 (centres undefined)	-1	38	6	-1
CSc1nnc2c(=O)[nH]c(=O)n(C)c2n1	-21	-23	4	0
O=C(/C=C/[C@H]1O[C@@H](n2cnc3c(NC(=O)c4ccccc4)ncnc32)[C@H](O)[C@@H]1O)NCC1CCCCC1	6	-3	.	-1
COc1ccc(-n2ncc3c(NCc4ccco4)ncnc32)cc1	2	36	5	0
Cc1cc(C)n(Cc2ccc(C(=O)N/N=C/c3ccc(-c4ccc([N+](=O)[O-])cc4)o3)o2)n1	104*	-33	-3	1
Cc1ccccc1P(=O)(c1ccccc1)c1ccccc1C	44*	-4	.	4
COc1ccc(NS(=O)(=O)c2cccc(C(=O)NN=Cc3ccc(O)c(OC)c3)c2)cc1	63*	38	-4	3
SMILES	SUMO1-SIM PPI	Neddylation inh	ATG4B inhibitor	Rin1-Abl PPI inh
Cc1cc(C)c(S(=O)(=O)c2ccccc2)c(OC(=O)c2c(Cl)cc(Cl)cc2Cl)n1	42*	-8	-4	0
CC(C(=O)NCC1CCCO1)N(C(=O)c1snc(C(N)=O)c1N)c1cccc(F)c1 (centres undefined)	-9	52*	-1	-3
COCCNC(=O)CSc1nc(-c2ccc(OC)c(OC)c2)cc(C(F)(F)F)n1	4	40*	-6	-2
COc1cc(/C=N/NC(=O)c2sc3nc(C)cc(C)c3c2N)ccc1O	-11	42*	-48	-2
S=c1[nH]nc(-c2ccco2)n1/N=C/C=C/c1ccco1	14	0	7	4
O=C(NCc1ccccc1)c1cc(C2COCCN2S(=O)(=O)c2cccs2)on1 (centres undefined)	1	-6	.	-1
CCn1c2ccccc2c2nc3ccccc3nc21	-33	49*	3	3
Cn1cnnc1SCC(=O)Nc1sc2c(c1C(N)=O)CCC2	43*	8	29	-1
NC(=S)NN=Cc1nccc2c(C(F)(F)F)cccc12	-25	8	.	-2
CC(=O)Nc1ccc(S(=O)(=O)Nc2nc3ccccc3nc2Nc2ccc(C(=O)O)c(O)c2)cc1	57*	22	15	3
CN(Cc1ccccc1)C(=O)C1(C)CCN1C(=O)Cc1ccc(Cl)cc1Cl (centres undefined)	-2	3	.	-1
COC(=O)N(C)C[C@@H]1OCc2cnnn2CCCC(=O)N([C@H](C)CO)C[C@H]1C	-4	5	.	-5
O=C(Nc1ccc2c(c1)OCCO2)C(C1CC1)n1c(=O)c(-c2cc3ccccc3[nH]2)nc2ccccc21 (centres undefined)	0	.	.	.
CCCCOC(=O)CSc1nc(N)c(C#N)c(-c2ccc(OCC)cc2)c1C#N	-5	i	-5	0
O=C1C=C(NCc2ccc(Cl)cc2)CC(c2ccco2)C1 (centres undefined)	0	-1	-5	-2
Cc1cc(C(=O)N2CCC2(C)C(=O)NS(=O)(=O)c2ccc(Cl)cc2)nn1C (centres undefined)	-4	-2	.	-3
CN(C)CCNC(=O)c1cccc(-c2cnc3c(NC=O)cc(-c4cccs4)cn23)c1	51*	-4	.	-12
CCOC(=O)c1c(C)n(-c2ccccc2)c2ccc(O)cc12	2	19	-17	0
Cc1cc(C)c2c3c(sc2n1)C(c1cccc(F)c1)C(C#N)=C(N)O3 (centres undefined)	-18	53*	-17	-1
CCCCCCCCCC[n+]1cccc2c3ccccc3ccc21	-23	56*	12	-1
COCCCN1C(=O)C(CC(=O)NC2CCCCC2)CC(C(=O)N(C)C)=C1C (centres undefined)	-4	-9	.	-5
COCCNc1ncnc2c1ncn2[C@H]1CN(Cc2ccc(F)cc2)C[C@@H](CO)O1	0	-1	.	1
CCOC(=O)[C@]12CCCC=C1N(Cc1ccco1)C(=O)[C@H](CC(=O)N1CCSCC1)C2	1	0	.	.
Cc1cccc(Cc2cnc(N3C(=N)SC(C)C3=O)s2)c1 (centres undefined)	6	-13	4	-1
CCc1ccc2[nH]c(=O)c(C3C(C#N)=C(N)Oc4c3ccc3cccnc43)cc2c1 (centres undefined)	-10	-32	-8	10*
SMILES	SUMO1-SIM PPI	Neddylation inh	ATG4B inhibitor	Rin1-Abl PPI inh
CCCCN(CC)Cc1c(O)ccc2c(-c3ccccc3)cc(=O)oc12	-33	43*	-5	-1
COc1cccc(-c2cnc(C(O)c3ccc(CN4CCCC4)cc3)[nH]2)c1 (centres undefined)	2	-1	.	1
O=C(NCc1ccccn1)[C@@H]1CCCN1C(=O)[C@@H]1CCCN1C(=O)c1c(F)cccc1F	-2	2	.	.
O=C(O)c1ccccc1N=Nc1c(O)[nH]c2ccc([N+](=O)[O-])cc12	111*	-37	3	4
C=CCNC(=O)c1cc2cc(Cl)ccc2nc1N	-1	.	.	.
N#C/C(=C/c1ccccc1)c1nn(CCO)c(N)c1C#N	-6	-13	-8	-4
